The text below walks through data of PubChem BioAssay (EPA / NIEHS).

Activity calls are given as the source filed them. How the source made its calls: active means hit-call score of the fitted dose curve at least 0.9, where 1 is the maximum; inactive means score below 0.9.

A short description of the assay: ATG_FoxO_CIS: Attagene CIS-FACTORIAL HepG2 Assay for human Forkhead box O (FoxO) (AID 2282943). Particulars: HepG2 Attagene cis-reporter, FoxO element, mRNA; actives raise or lower the signal. The protocol:
ATG_CIS is a cell-based, multiplexed-readout assay that uses HepG2, a human liver cell line, with measurements taken at 24 hours after chemical dosing in a 24-well plate.ATG_FoxO_CIS is one of 52 assay component(s) measured or calculated from the ATG_CIS assay. It is designed to make measurements of mRNA induction, a form of inducible reporter, as detected with fluorescence intensity signals by Reverse transcription polymerase chain reaction (RT-PCR) and Capillary electrophoresis technology.Data from the assay component ATG_FoxO_CIS was analyzed into 1 assay endpoint. This assay endpoint, ATG_FoxO_CIS, was analyzed with bidirectional fitting relative to DMSO as the negative control and baseline of activity. Using a type of inducible reporter, measures of mRNA for gain or loss-of-signal activity can be used to understand the reporter gene at the transcription factor-level as they relate to the gene FOXO1 and FOXO3. Furthermore, this assay endpoint can be referred to as a primary readout, because this assay has produced multiple assay endpoints where this one serves a reporter gene function. To generalize the intended target to other relatable targets, this assay endpoint is annotated to the dna binding intended target family, where the subfamily is forkhead box protein.
Human liver HepG2 cells are transiently transfected with multiple reporter transcription units (MRTUs) in 6-well plates using FuGene 6 reagent (Roche; 3 ml FuGene/1 mg DNA). The MRTU constructs are regulated by a cis-regulating element (promoter). […] A major difference between the CIS and TRANS system is that in CIS activities of endogenous TFs are measured, whereas the TRANS assay evaluates changes in activities of exogenous, chimeric NR-Gal4 proteins. […] At the end of 24 hour incubation, total RNA was isolated using TriZol reagent (Invitrogen). The isolated RNA is then reverse-transcribed using oligo(dT) primer and Mo-MLV reverse transcriptase (Invitrogen) with DNAse I (Ambion) treatment for 30 min. The one-tenth of the produced cDNA was amplified by PCR using Taq DNA polymerase (Invitrogen) and two reporter sequence-specific primers. The PCR products were fluorescently labeled by primer extension with 6-arboxyfluorescein (6-FAM) 5'-labeled reporter sequence-specific primer (2 min at 95 C, 20 s at 68 C and 10 min at 72 C) and these products were digested with 5U of HpaI (New England Biolabs) for 2h at 37 C. The fragments were purified using Qiaquick PCR columns (Qiagen), analyzed on an ABI 3130xL genetic analyzer (Applied Biosystems) with peak positions identified by using a set of X-rhodamine (ROX)-labeled MapMarker1000 molecular weight standards (BioVentures). The raw capillary electrophoresis data was processed using Attagraph software (Attagene).
For `C=C1CC[C@H]2C[C@@H]1C2(C)C`, the molecule was classed as inactive.
Turning to `CCCN[C@H]1CCc2nc(N)sc2C1`, the call was inactive.
Regarding `Clc1ccc(Sc2cc(Cl)c(Cl)cc2Cl)cc1`, the result was inactive.
As to `COC(=O)/C=C\C(=O)OC`, the result was inactive.
As for `c1ccc(CNc2ncnc3nc[nH]c23)cc1`, the call was inactive.
Same read-out and setting: as for `O=[N+]([O-])c1ccccc1C(F)(F)F`, the entry is “inactive”; as for `O=C(O)c1ccccc1C(=O)O`, “inactive”.
For the molecule `C=C(C)C(=O)OCCCCCC`, the result was inactive.
With `COc1ccc2ccccc2c1`, the molecule was called inactive.
Take `CC(C)=CCOC(=O)c1ccccc1`: the call was inactive.
On to `CCCCC(CC)COC(=O)CS` (stereo not given), for which the molecule was classed as inactive.
As to `O=C1CCCCCCCCCCCCCC1`, the molecule was classed as inactive.
The same measure, in the same setting: as for `CC(=O)Nc1c(I)c(NC(C)=O)c(I)c(C(=O)O)c1I`, the entry is “inactive”.
Turning to `Oc1cccc2ccccc12`, the molecule was called inactive.
As to `c1cc(N(CC2CO2)CC2CO2)ccc1Cc1ccc(N(CC2CO2)CC2CO2)cc1` (stereo not given), the result was inactive.
Take `O=C(CC(C(=O)OC1CCCCC1)S(=O)(=O)O)OC1CCCCC1` (stereo not given): the call was inactive.
In the case of `CCOc1ccc2c(c1)C(C)CC(C)(C)N2` (stereo not given), the call was inactive.
`Cc1cc2nc3c(=O)[nH]c(=O)nc-3n(C[C@H](O)[C@H](O)[C@H](O)CO)c2cc1C`: the call was inactive.
For `CCCCNC(N)=O`, the molecule was classed as inactive.
`CC/C=C\CC1=C(C)CCC1=O`: the call was inactive.
Consider `CCOC(=O)c1ccccc1`, for which the molecule was called inactive.
For the molecule `C=CN1CCCCCC1=O`, the molecule was called inactive.
For `CCO[Si](CCCN)(OCC)OCC`, the molecule was called inactive.
Regarding `c1ccc2c(c1)Oc1ccccc1S2`, the call was inactive.
In the case of `CCCCCCOC(=O)CCCCCCCC(=O)OCCCCCC`, the outcome was inactive.
`CCOC(=O)CC(=O)OCC`: the molecule was called inactive.
The AC50 is the midpoint of the concentration-response curve, whichever way the signal moves. Take `CCCCCCCCCCCCCCCCCC[N+](C)(C)C`: the AC50 was 42 µM (active).
`Cc1cc(C)c(S(=O)(=O)O)cc1N=Nc1cc(S(=O)(=O)O)c2ccccc2c1O`: the molecule was called inactive.
As to `CN(C)c1ccc(C(c2ccccc2)c2ccc(N(C)C)cc2)cc1`, the outcome was inactive.
Take `CCCCn1cc[n+](C)c1`: the molecule was classed as inactive.
Same read-out and setting: as for `CC(C)n1c(/C=C/[C@@H](O)C[C@@H](O)CC(=O)O)c(-c2ccc(F)cc2)c2ccccc21`, the entry is “inactive”.
For `CN(C)N=Nc1ccccc1`, the molecule was called inactive.
In the case of `C/C=C(\C)C(=O)OCC/C=C\CC`, the molecule was called inactive.
On the same count and under the same terms, as for `CCCC[N+]1(C)CCCC1`, the entry is “inactive”.
On to `CCCCCC1CCCC(=O)O1` (stereo not given), for which the result was inactive.
Consider `COC(OC)C(C)c1ccccc1` (stereo not given), for which the outcome was inactive.
Turning to `COC(=O)c1ccccc1`, the molecule was called inactive.
For the molecule `[O-][n+]1ccc(Cl)cc1`, the call was inactive.
`CCCCCCCC#N`: the outcome was inactive.
For `CCC(C)C1N=C(C)C(C)S1` (stereo not given), the molecule was called inactive.
